Compounds without any hit were thinned out: in the full panel of roughly 83,000, 20% have a hit.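 Assay: single dose, 48 h. Readout: percent growth (0 = no net growth; negative = cell death). Active: <10.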 Activity calls are given as the source filed them.

The subject of this experiment is NCI-H322M lung. As to the kind of experiment: NCI-60 one-dose screen, 48 h (100 = growth as untreated, 0 = no growth, -100 = all killed). The following applies: 10 µM.
For the compound `CC(=O)Nc1ccc(-c2cn(-c3cccc(C(=O)Nc4cc(C(F)(F)F)cc(C(F)(F)F)c4)c3)nn2)cn1`, the growth was -15.6% (active).

On to `NS(=O)(=O)c1ccc(N=Nc2c(O)n(CC(=O)Nc3ccccc3Br)c3ccccc23)cc1`, for which the growth is 50.3% (inactive). With `N#Cc1c(Cl)nc(SCc2ccc(F)cc2)nc1-c1ccc(F)cc1` the figure was 92.2% (inactive); with `CN(C)c1ccc(/C=C/C(=O)c2ccc(NC(=O)CN3C(=O)NC(C)(c4ccccc4)C3=O)cc2)cc1` (stereo not drawn), 88.8% (inactive). Then `Cc1cc(C)nc(NS(=O)(=O)c2ccc(N/C(N)=N/c3nccc(-c4cccs4)n3)cc2)n1`, with 95.6% (inactive).

For the compound `COc1ccc(/C=C/C(=O)c2ccc(N3CCN(C)CC3)cc2)c(C(F)(F)F)c1`, the growth was 76.5% (inactive).

`Clc1ccc(/C=N/Nc2ncnc3sc4c(c23)CCN(Cc2ccccc2)C4)cc1`: the growth is 22.3% (inactive). With `COc1cccc(/C=N/NC(=O)c2ccc3nc(-c4ccc(Cl)cc4)[nH]c3c2)c1O` the figure was -81.6% (active).

Take `COc1ccc(-c2nc(S(=O)(=O)c3ccc(C)cc3)c(S(=O)(=O)CC(=O)N(C)Cc3ccccc3)o2)cc1`: the growth was 93.1% (inactive). Then `CC1=C2C(=C[C@@](C)(CO)[C@@H]2O)/C(=N\N)[C@](C)(O)C12CC2`, with -11.9% (active); and `CC(=O)c1ccc(Nc2nc(SC(C)C)nc(-c3ccccc3)c2C#N)cc1`, with 24.2% (inactive); and `CCN1CCN(Cc2ccc(NC(=O)c3cccc(-n4cc(-c5ccc(NC(C)=O)nc5)nn4)c3)cc2C(F)(F)F)CC1`, with 125% (inactive). With `CC(C)c1ccc(C(=O)Nc2sc3c(c2C(N)=O)CCC(=O)C3=O)cc1` the figure was 104% (inactive).

The values are drawn from PubChem BioAssay (NCI).
